The text below walks through data of PubChem BioAssay (Tox21).

For assay [1], the target named is Estrogen receptor beta (Homo sapiens) (UniProt Q92731). The experiment in a line: qHTS assay to identify small molecule agonists of the estrogen receptor beta (ER-beta) signaling pathway (AID 1259377; active means well fitted activation curve with a large enough effect in the signal ratio in the repeat runs, not every such curve was filed as active; the % refers to the signal ratio). Summed up: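 Read-out: beta-lactamase FRET fluorescence. Cell line: ER-beta-UAS-bla HEK293T in 2% charcoal-stripped FBS. Exposure: 16 hr at 37C. Substrate step: 2 h at room temperature.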
Estrogen receptor beta (Homo sapiens), sequence (Q92731 whole entry, looked up): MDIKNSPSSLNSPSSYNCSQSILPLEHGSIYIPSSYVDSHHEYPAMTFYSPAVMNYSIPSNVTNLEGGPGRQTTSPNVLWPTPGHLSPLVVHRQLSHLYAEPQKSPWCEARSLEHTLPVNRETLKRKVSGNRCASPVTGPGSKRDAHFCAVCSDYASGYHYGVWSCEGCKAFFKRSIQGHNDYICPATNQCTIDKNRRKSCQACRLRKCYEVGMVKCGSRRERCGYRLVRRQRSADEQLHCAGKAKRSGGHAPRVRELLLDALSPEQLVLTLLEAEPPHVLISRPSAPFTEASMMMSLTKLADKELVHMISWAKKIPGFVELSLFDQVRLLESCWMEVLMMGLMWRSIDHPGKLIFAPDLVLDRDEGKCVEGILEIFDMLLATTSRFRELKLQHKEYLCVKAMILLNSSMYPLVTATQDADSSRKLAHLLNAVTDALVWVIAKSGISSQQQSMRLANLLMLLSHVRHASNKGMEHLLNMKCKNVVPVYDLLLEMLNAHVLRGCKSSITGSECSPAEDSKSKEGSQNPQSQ
For orientation: qHTS replaces the single test concentration by a dilution series.

Assay [2] shares this target. Put plainly: qHTS assay to identify small molecule antagonists of the estrogen receptor beta (ER-beta) signaling pathway (AID 1259378; active means well fitted inhibition curve with a large enough effect in the signal ratio in the repeat runs, not every such curve was filed as active; the % refers to the signal ratio). Summed up: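 ER-beta-UAS-bla HEK293T (GripTite) cells in 2% charcoal-stripped FBS medium were preincubated 6 hr at 37C, dosed with compound, then stimulated with 1 nM E2 (final) for 16 hr; beta-lactamase reporter read by B/G FRET fluorescence after 2 hr substrate loading.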

Assay [3] can be described thus: qHTS assay to identify small molecule agonists of the estrogen receptor beta (ER-beta) signaling pathway - cell viability counter screen (AID 1259380). Further: nearly all actives have a fitted effect of over 30% in size. Further: potency means the concentration at half of the fitted maximal effect. An outline of the steps: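 Cells used were ER-beta-UAS-bla HEK293T in medium with 2% charcoal-stripped FBS. They were treated for 16 hr at 37C. Viability came from CellTiter-Glo luminescence.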
Assay [4] concerns the target Androgen receptor (Homo sapiens) (UniProt P10275). Put plainly: qHTS assay to identify small molecule agonists of the androgen receptor (AR) signaling pathway in the presence of an antagonist (AID 1259381; calls by dose curve; further: nearly all actives have a fitted effect of over 15% in size). An outline of the steps: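 Using human MDA-kb2 cells with an MMTV promoter–luciferase construct (AR and GR response elements), agonist activity is scored under 3.0uM nilutamide (final) co-treatment; 16hr incubation, 37C, luminescence readout via ONE-Glo.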

Assay [5] is described as follows: qHTS assay to identify small molecule antagonists of the estrogen receptor beta (ER-beta) signaling pathway - cell viability counter screen (AID 1259382). Further: nearly all actives have a fitted effect of over 55% in size. Further: potency means the concentration at half of the fitted maximal effect. Summed up: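 Agonist-stimulated (1nM E2) ER-beta-UAS-bla HEK293T cells are incubated with library compounds for 16 hr at 37C. Cell viability is then assessed in the reporter-assay wells by adding CellTiter-Glo and reading luminescence after 30 min.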

Assay [6] concerns the target Estrogen receptor (Homo sapiens) (UniProt P03372). The experiment in a line: qHTS assay to identify small molecule agonists of the estrogen receptor alpha (ER-alpha) signaling pathway in the presence of an antagonist (AID 1259383; calls by dose curve; further: top concentration of the series differs between compounds; nearly all actives have a fitted effect of over 15% in size). Summed up: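 Using VM7Luc4E2 cells seeded 24hr before treatment, antagonist ICI-182,780 (10.0nM final) was added, followed by compounds at 15 concentrations. Plates incubated 22hr; ONE-Glo luminescence quantified reporter activity.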

Assay [7] can be described thus: qHTS assay to identify small molecule agonists or antagonists of the thyroid stimulating hormone receptor (TSHR) signaling pathway - wild type cell line counter screen (AID 1259384; calls by dose curve). An outline of the steps: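 Wild-type HEK293 cells were plated 18 h at 37 C/5% CO2, pin-dosed with compound plus Ro20-1724 medium, held 30 min at room temperature, then given cAMP-d2 and anti-cAMP-cryptate; fluorescence was read after 1 h. Fifteen concentrations, triplicate.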

The target in assay [8] is Thyrotropin receptor (Homo sapiens) (UniProt P16473). Put plainly: qHTS assay to identify small molecule antagonists of the thyroid stimulating hormone receptor (TSHR) signaling pathway (AID 1259385; calls by dose curve; further: nearly all actives have a fitted effect of over 20% in size). Summed up:
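TSHR-HEK293 cells were plated and held 18 h at 37C/5% CO2, then given compound plus Ro20-1724 and stimulated with TSH at 1.5 ng/mL final. After 30 min at room temperature, cAMP was detected with cAMP-d2/anti-cAMP-cryptate (1 h) by fluorescence.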

A short description of assay [9]: qHTS assay to identify small molecule agonists of the estrogen receptor alpha (ER-alpha) signaling pathway in the presence of an antagonist - cell viability counter screen (AID 1259386).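 Further: cells exposed to compounds for 22 h at 37 °C before the viability read; nearly all actives have a fitted effect of over 30% in size.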 Further: potency means the concentration at half of the fitted maximal effect. Summed up:
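ICI-182,780 at 10.0nM final accompanies the compound titration (15 concentrations, 22hr, 37C) on VM7Luc4E2 cells. The CellTiter-Fluor fluorescence readout runs in the same wells as the luciferase assay.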

Assay [10] has as its target Progesterone receptor (Homo sapiens) (UniProt P06401). The experiment in a line: qHTS assay to identify small molecule agonists of the progesterone receptor (PR) signaling pathway (AID 1346784; calls by dose curve; further: nearly all actives have a fitted effect of over 30% in size). Summed up:
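Compounds were tested for PR agonism in HEK 293T cells bearing a beta-lactamase gene under UAS control. Treatment lasted 16 hr at 37C; signal came from fluorescence of a FRET substrate.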

A short description of assay [11]: qHTS assay to identify small molecule antagonists of the progesterone receptor (PR) signaling pathway - cell viability counter screen (AID 1346798). Further: nearly all actives have a fitted effect of over 50% in size. Further: potency means the concentration at half of the fitted maximal effect. An outline of the steps:
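Following a 4 hr attachment, PR-UAS-bla HEK293T cells in charcoal-stripped FBS medium were exposed to compounds with R5020 for 16 hr; CellTiter-Glo was added and luminescence read after 30 min at room temperature.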

A short description of assay [12]: qHTS assay to identify small molecule agonists of the progesterone receptor (PR) signaling pathway - cell viability counter screen (AID 1346799; calls by dose curve; further: nearly all actives have a fitted effect of over 45% in size; further: potency means the concentration at half of the fitted maximal effect). Summed up: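 Here, 3,000 PR-UAS-bla HEK293T cells per well were treated with compounds for 16 hr after a 6 hr preincubation at 37C and 5% CO2; cell viability is the CellTiter-Glo luminescence signal.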
Assay [13] in a line: qHTS assay to identify small molecule antagonists of the TGF-beta/Smad signaling pathway - cell viability counter screen (AID 1346824). Further: nearly all actives have a fitted effect of over 50% in size. An outline of the steps:
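SBE-bla HEK 293T cells were plated overnight at 37 C, then given compounds in DMSO plus TGF-beta1 (added as 0.25 ng/mL solution) for 5 hr. After the bla read, CellTiter-Glo was added to the same wells and luminescence read after 30 min at room temperature.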

A short description of assay [14]: qHTS assay to identify small molecule agonists of the TGF-beta/Smad signaling pathway - cell viability counter screen (AID 1346829). Further: top concentration of the series differs between compounds; nearly all actives have a fitted effect of over 45% in size. An outline of the steps: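 After overnight seating at 37 C and 5% CO2, reporter cells got compounds for 5 hr and FRET substrate for 2 hr; cell viability then came from CellTiter-Glo luminescence.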
Assay [15] can be described thus: qHTS assay to identify small molecule agonists of the TGF-beta/Smad signaling pathway (AID 1346859; active means well fitted activation curve with a large enough effect in the signal ratio in the repeat runs, not every such curve was filed as active; the % refers to the signal ratio; further: series mostly up to about 77 µM). An outline of the steps:
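Each well held 4,000 SBE-bla HEK 293T cells incubated overnight before compound addition; 5 hr later the cleavable FRET substrate went on for 2 hr at room temperature, and fluorescence was read at two emissions.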

In assay [16] the target is Thyrotropin-releasing hormone receptor (Homo sapiens) (UniProt P34981). Put plainly: qHTS assay to identify small molecule antagonists of the thyrotropin-releasing hormone receptor (TRHR) signaling pathway (AID 1346877; active means well fitted inhibition curve with a large enough effect in the repeat runs, not every such curve was filed as active; further: series mostly up to about 51 µM). An outline of the steps:
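Screening used HEK293 cells engineered with TRHR, with a brief 5 min room-temperature compound exposure preceding addition of TRH to 1 nM. The read-out was kinetic calcium-dye fluorescence, concentration-response from 15 doses in triplicate.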

The nature of assay [17]: qHTS assay to identify small molecule antagonists of the sonic hedgehog signaling (Shh) pathway (AID 1259369; calls by dose curve; further: nearly all actives have a fitted effect of over 45% in size; further: potency means the concentration at half of the fitted maximal effect). Summed up: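 Conditioned medium drives Shh signalling in 3T3Gli1-Luc cells; compounds in DMSO co-applied, 24hr at 37 C, then luciferase luminescence.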
A short description of assay [18]: qHTS assay to identify small molecule agonists of the androgen receptor (AR) signaling pathway in the presence of an antagonist - cell viability counter screen (AID 1259379).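 Further: MDA-kb2 human breast cancer cells carrying an MMTV luciferase reporter; series mostly up to about 92 µM; nearly all actives have a fitted effect of over 25% in size.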 Summed up: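 A CellTiter-Fluor read-out measured viability of MDA-kb2 reporter cells (MMTV promoter with AR and GR response elements). Treatment: nilutamide 3.0uM final with compounds at 15 concentrations, 16 hr, 37C, 0% CO2.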

In assay [19] the target is Progesterone receptor (Homo sapiens) (UniProt P06401). Put plainly: qHTS assay to identify small molecule antagonists of the progesterone receptor (PR) signaling pathway (AID 1346795; active means well fitted inhibition curve with a large enough effect in the signal ratio in the repeat runs, not every such curve was filed as active; the % refers to the signal ratio). Summed up:
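In HEK293T cells bearing the PR-UAS-bla reporter, compound effects on promegestone-driven (1 nM) beta-lactamase expression are assessed after 16 hr using a fluorescent FRET substrate incubated 2 hr at room temperature.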

Values without a mark were called inactive. Results filed as inconclusive are left out. The source made the active and inactive calls. Unless noted, the call rests on the fitted dose curve; in most records, active means well fitted curve in the direction sought with a large enough effect in the repeat runs; inconclusive means weak or mixed curves; inactive means no such curve, though single readings can be large; an effect the other way counts as inactive or inconclusive.

Thyrotropin-releasing hormone receptor (Homo sapiens), sequence (P34981 whole entry, looked up): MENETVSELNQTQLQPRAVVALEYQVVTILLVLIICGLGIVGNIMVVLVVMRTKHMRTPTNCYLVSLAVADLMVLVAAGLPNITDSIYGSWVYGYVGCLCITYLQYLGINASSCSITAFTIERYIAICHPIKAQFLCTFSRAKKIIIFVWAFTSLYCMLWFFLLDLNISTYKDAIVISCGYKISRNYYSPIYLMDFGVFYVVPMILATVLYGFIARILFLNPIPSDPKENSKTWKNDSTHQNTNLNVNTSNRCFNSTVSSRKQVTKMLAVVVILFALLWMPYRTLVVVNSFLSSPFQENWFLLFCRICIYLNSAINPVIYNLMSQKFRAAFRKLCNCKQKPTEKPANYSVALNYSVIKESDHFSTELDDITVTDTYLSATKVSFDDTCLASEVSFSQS
Androgen receptor (Homo sapiens), sequence (P10275 whole entry, looked up): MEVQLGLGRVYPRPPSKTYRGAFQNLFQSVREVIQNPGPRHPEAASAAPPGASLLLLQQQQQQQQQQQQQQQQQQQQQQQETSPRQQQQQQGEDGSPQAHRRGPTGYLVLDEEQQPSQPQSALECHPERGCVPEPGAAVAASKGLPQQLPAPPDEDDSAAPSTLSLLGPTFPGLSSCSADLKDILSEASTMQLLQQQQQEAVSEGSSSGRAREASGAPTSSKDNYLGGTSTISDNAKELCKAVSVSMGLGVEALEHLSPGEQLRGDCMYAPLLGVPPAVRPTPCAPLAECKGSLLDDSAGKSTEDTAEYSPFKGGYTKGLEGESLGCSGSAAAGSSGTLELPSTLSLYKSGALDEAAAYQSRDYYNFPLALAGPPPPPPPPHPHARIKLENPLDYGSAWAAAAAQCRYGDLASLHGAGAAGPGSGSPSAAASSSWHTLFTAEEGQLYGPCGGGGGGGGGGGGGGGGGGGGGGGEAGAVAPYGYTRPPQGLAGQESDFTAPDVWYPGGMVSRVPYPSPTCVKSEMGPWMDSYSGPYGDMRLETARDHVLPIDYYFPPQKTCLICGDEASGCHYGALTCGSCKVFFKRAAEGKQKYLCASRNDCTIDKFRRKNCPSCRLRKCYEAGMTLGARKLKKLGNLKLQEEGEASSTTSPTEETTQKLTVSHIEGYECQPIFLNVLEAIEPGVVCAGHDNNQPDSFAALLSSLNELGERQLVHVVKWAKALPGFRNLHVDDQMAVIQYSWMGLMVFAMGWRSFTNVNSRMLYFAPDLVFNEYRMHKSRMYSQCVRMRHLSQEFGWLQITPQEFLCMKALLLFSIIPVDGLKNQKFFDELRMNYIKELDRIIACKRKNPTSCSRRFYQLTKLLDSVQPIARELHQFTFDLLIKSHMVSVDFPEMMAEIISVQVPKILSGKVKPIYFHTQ
Estrogen receptor (Homo sapiens), sequence (P03372 whole entry, looked up): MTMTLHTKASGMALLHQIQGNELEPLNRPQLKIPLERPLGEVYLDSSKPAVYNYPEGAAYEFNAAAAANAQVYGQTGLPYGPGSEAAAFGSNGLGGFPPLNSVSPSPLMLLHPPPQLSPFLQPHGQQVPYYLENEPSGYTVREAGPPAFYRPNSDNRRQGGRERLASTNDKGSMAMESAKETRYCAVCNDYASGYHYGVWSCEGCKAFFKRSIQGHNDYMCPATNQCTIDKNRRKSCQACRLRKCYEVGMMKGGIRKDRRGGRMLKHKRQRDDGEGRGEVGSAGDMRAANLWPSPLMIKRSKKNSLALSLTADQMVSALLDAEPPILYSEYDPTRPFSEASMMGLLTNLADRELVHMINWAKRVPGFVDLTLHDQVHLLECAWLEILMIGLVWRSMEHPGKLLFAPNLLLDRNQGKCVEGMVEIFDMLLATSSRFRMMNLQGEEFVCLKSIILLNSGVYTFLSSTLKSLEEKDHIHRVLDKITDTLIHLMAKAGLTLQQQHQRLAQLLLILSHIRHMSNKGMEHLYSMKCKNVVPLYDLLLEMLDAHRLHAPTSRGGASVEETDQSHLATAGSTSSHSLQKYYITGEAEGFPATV
Thyrotropin receptor (Homo sapiens), sequence (P16473 whole entry, looked up): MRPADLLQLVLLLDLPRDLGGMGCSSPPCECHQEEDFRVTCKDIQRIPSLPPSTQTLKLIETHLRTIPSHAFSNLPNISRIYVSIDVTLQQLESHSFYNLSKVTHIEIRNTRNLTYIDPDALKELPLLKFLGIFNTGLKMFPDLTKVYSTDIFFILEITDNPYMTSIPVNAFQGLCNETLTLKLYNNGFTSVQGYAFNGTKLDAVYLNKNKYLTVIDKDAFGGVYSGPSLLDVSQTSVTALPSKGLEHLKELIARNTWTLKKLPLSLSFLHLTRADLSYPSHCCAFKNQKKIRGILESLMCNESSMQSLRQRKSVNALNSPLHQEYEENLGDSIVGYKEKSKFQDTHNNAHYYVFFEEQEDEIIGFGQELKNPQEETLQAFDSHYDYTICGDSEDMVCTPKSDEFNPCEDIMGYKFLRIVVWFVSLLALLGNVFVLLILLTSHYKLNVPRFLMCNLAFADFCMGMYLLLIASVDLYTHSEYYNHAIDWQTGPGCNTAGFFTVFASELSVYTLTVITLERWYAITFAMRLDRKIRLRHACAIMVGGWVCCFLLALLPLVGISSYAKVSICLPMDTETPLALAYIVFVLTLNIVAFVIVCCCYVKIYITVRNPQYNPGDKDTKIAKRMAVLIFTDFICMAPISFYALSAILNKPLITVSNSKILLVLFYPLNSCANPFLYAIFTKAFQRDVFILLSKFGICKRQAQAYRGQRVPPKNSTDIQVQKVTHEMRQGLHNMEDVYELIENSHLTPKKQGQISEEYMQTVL
Progesterone receptor (Homo sapiens), sequence (P06401 whole entry, looked up): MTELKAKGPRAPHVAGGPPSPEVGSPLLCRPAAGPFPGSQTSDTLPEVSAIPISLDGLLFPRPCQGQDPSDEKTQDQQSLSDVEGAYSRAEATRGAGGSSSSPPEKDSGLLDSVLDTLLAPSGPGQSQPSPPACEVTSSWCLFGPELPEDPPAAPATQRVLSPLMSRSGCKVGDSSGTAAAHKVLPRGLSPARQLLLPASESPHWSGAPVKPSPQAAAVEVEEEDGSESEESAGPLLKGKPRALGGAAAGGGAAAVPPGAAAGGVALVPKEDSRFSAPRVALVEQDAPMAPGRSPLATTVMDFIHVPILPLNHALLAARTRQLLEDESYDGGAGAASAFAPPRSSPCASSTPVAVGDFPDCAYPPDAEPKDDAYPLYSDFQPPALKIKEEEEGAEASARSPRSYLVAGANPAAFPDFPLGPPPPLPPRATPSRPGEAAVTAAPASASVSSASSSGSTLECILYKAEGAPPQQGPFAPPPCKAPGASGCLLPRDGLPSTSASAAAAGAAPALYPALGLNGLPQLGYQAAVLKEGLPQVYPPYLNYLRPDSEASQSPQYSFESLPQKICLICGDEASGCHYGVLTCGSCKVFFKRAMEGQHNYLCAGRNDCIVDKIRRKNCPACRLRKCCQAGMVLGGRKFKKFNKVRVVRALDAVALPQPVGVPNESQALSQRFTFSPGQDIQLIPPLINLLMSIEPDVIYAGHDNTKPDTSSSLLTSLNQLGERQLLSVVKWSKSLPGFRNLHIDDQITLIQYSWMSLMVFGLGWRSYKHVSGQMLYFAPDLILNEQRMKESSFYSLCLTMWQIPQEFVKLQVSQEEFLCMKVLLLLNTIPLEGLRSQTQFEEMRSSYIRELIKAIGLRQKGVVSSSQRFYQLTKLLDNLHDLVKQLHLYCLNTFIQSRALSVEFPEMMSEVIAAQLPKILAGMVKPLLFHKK

For the compound `CC(C)=CCOc1c2occc2cc2ccc(=O)oc12`, the Potency entry in assay [1], in assay [2], in assay [3], in assay [4], in assay [5] and in assay [6] was “inactive” throughout. Further, the Potency result in assay [8], in assay [9], in assay [10], in assay [11], in [12] and in [13] was “inactive” throughout. Further, the Potency entry in assay [14] and in [16] was “inactive” throughout. The call in [7] and in assay [15] was inactive.

With `C[C@H]1CNCCc2ccc(Cl)cc21`, the Potency entry in assay [17], in [1], in [2], in assay [18], in assay [6] and in assay [8] was “inactive” each time. The Potency entry in assay [9], in assay [10], in assay [19], in assay [11], in assay [13] and in assay [14] was “inactive” throughout. In assay [16], the Potency result is “inactive”. Further, the call in [7] and in assay [15] was inactive.

With `CN(C)c1ccc(N(C)C)cc1`, the Potency entry in assay [17], in [1], in [18], in [10], in [19] and in assay [11] was “inactive” in each case. For the same compound, the Potency entry in [13] and in assay [14] was “inactive” each time. For the same compound, the result in [7] and in [15] was inactive.

For the compound `C=CCC1([C@H](C)CCC)C(=O)NC(=O)NC1=O`, the Potency entry in assay [17], in [1], in [2], in assay [3], in assay [5] and in assay [8] was “inactive” throughout. Besides, the Potency entry in assay [9], in assay [10], in [19], in assay [11], in assay [12] and in assay [13] was “inactive” each time. Besides, the Potency result in [14] and in assay [16] was “inactive” in each case. In addition, the result in assay [7] and in assay [15] was inactive.

On to `CC(Cl)Cl`, for which the Potency result in assay [1], in [2], in assay [18], in assay [3], in [5] and in assay [6] was “inactive” in each case. The Potency entry in assay [8], in assay [9], in assay [10], in [19], in assay [11] and in assay [12] was “inactive” each time. Moreover, the Potency result in [13], in assay [14] and in assay [16] was “inactive” in each case. The compound was classed as inactive in [7] and in assay [15].

For the compound `O=[N+]([O-])c1cc(C(F)(F)F)cc([N+](=O)[O-])c1Cl`, the figures for the Potency in [3], in assay [9] and in [12] were 54.7 µM (active), 30.8 µM (active) and 13.7 µM (active), respectively. In addition, the Potency entry in [6], in [8], in assay [10], in [13], in assay [14] and in assay [16] was “inactive” each time. For the same compound, the compound was called inactive in assay [7] and in assay [15].

Turning to `CC(C)N(C(=O)COc1nnc(C(F)(F)F)s1)c1ccc(F)cc1`, the Potency result in assay [1], in assay [18], in assay [5], in assay [6], in assay [8] and in assay [9] was “inactive” in each case. In addition, the Potency result in assay [10], in assay [11], in assay [13] and in assay [14] was “inactive” throughout. Further, the result in assay [7] and in assay [15] was inactive.

Consider `Cc1ccc(-c2c(Cl)nc(C#N)n2S(=O)(=O)N(C)C)cc1`, for which the Potency was 7.69 µM (active) in [17], 27.3 µM (active) in assay [5] and 8.63 µM (active) in assay [11]. Also, the Potency entry in assay [4], in assay [6], in assay [9], in assay [13] and in assay [14] was “inactive” in each case. Besides, the compound was classed as inactive in assay [15].

In the case of `N#CCC#N`, the Potency result in assay [17], in assay [2], in assay [4], in [5], in [8] and in [9] was “inactive” in each case. Further, the Potency result in [10], in [19], in [12], in assay [13], in assay [14] and in [16] was “inactive” throughout. Further, the compound was called inactive in assay [7] and in [15].
